HIF-2a inh = HIF-2a inhibition | actives 0.72% (n = 360,000) | inhibition, % at 18.8 µM | 786-0 RCC cells HIF-2a reporter, luciferase luminescence, overnight;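 active = inhibition of the luminescence signal of 40% or more relative to plate controls, in a single-dose primary screen at 18.75 µM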
KKLEB cytotox = CF airway cell cytotoxicity counter-screen. KKLEB CF airway cells viability, ATPlite luminescence, overnight; active compounds read low; cells stimulated with P. aeruginosa culture filtrate. activity change (cytotoxicity), % at 5 µM. actives 0.36% (n = 360,000). AID 602141;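 active = corrected activity change at or below -50% at 5 µM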
CF NFkB inh = blocks PAF-induced NF-kB reporter in cystic fibrosis cells | inhibition, % at 5 µM | KKLEB NF-kB-GFP reporter, GFP fluorescence overnight | actives 0.86% (n = 360,000);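 active = at least 50% inhibition at 5 µM, scaled per plate between neutral and stimulator controls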;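 note: PAF is a Pseudomonas aeruginosa culture filtrate used as stimulus; plate controls were PAF-stimulated DMSO wells for no effect and unstimulated DMSO wells for full effect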
TRPM1 prom inh = inhibitors of MITF-driven TRPM1 promoter in melanoma cells | SK-MEL-5 TRPM1 promoter luciferase, 24 h | inhibition, % at 12.5 µM | actives 0.83% (n = 330,000) | AID 488899;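 active = mean inhibition across replicates of 60% or more, whatever share of single replicates reaches that level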
Shn3 inh set2 = reduces Shn3 3'UTR luciferase signal in osteoblasts | Clone20 osteoblast Shn3 3'UTR firefly luciferase, 24 h | inhibition, % at 12.5 µM | actives 0.52% (n = 360,000) | AID 588674;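 active = mean inhibition of at least 75% with every replicate also reaching 75%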;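 note: 0% = median of neutral control wells and 100% = pilot-screen positive control compound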
Peg3 promoter = Peg3 promoter activity inhibition. HeLa PEG-Prom luciferase reporter, luminescence, overnight. inhibition, % at 20 µM. actives 1.7% (n = 360,000);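 active = inhibition of at least 50% at 20 µM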
* hit, by the source's call; / = not tested or not shown; ! = repeats disagree. Rows were chosen to be rich in hits. Some 2.8% of all compounds tested hit in one or more screens of this group.

SMILES	HIF-2a inh	KKLEB cytotox	CF NFkB inh	TRPM1 prom inh	Shn3 inh set2	Peg3 promoter
CSc1ncc(Cl)c(C(=O)Nc2cccc3ccccc23)n1	-1	-5	10	9	0	9
O=C(OCc1ccccc1)N1Cc2ccnnc2CC1c1ccccc1Br (stereo not drawn)	13	3	-22	/	-16	9
CCN(c1ccccc1)S(=O)(=O)c1nnc(NC(=O)c2ccccc2OC)s1	-31	-11	0	/	-22	13
Nc1cc2c3ccccc3ccc2c2ccccc12	-318	-78*	88*	-2	-108	72*
CCCc1nnc(SCC(=O)O)n1CC	20	0	12	-3	16	9
N#Cc1ccc(NC(=O)Cn2cnc(S(=O)(=O)N3CCCC3)c2)cc1	5	5	1	10	9	11
O=C(NCC1CCCCC1)C1(CC2CC(c3cccc(Br)c3)=NO2)CCNCC1 (stereo not drawn)	-30	-9	2	65*	-23	99*
CCOC1=CC2=C(C(=O)C(Cl)=CC2=O)[C@@H]2CN(S(=O)(=O)c3ccc(C)cc3)[C@@H](c3ccccc3)[C@H]12	57*	-16	-16	/	48	49
CC(C)Oc1ccc(C(CCNCc2ccc(O)cc2)c2ccccc2)cc1 (stereo not drawn)	6	-10	1	86*	26	106*
CCOC(=O)COc1ccc2nsnc2c1	16	9	-3	-4	2	-2
CC(Oc1cccc(Cl)c1)C(=O)Nc1nc(-c2ccccn2)cs1 (stereo not drawn)	13	9	-22	64*	45	29
O=C(NC(=S)Nc1nc2ccc(F)cc2s1)c1ccco1	-212	-71*	-20	-11	-40	-166
C/C=C/c1cccc(-c2nc(C(=O)N3CCCCC3)cc3c2[C@@H](CCO)N(C(=O)NC(C)C)C3)c1	3	/	/	/	/	/
Cc1cc(C(=O)N/N=C/c2cc(N=Nc3ccccc3)ccc2O)n[nH]1	-132	-18	40	41	87*	-26
COc1ccc(-c2cc(-c3ccco3)[nH]c(=O)c2C#N)cc1OC	9	-7	15	0	7	7
O=c1[nH]c(C2CCN(S(=O)(=O)c3ccccc3F)CC2)nc2c1nnn2Cc1ccc2c(c1)OCCO2	23	9	3	5	-5	60*
CC(=O)c1cccc(Nc2nc(-c3cccc([N+](=O)[O-])c3)cs2)c1	-196	4	-48	-70	-58	-191
CN(C)S(=O)(=O)c1ccc(-c2csc(N/N=C/c3ccco3)n2)cc1	-16	-3	11	72*	34	61*
O=C(Nc1ccc(F)cc1)c1nn(-c2ccccc2)c(=O)cc1Cl	39	-8	8	-7	34	99*
COc1ccc(C(=O)/C=C/c2ccc(N(C)C)cc2)c(OC)c1	-171	-20	-18	-14	-5	-43
Cc1ccc(C(=O)NCCN2C3=NC[C@@H](Cc4ccccc4)N3C[C@H]2Cc2ccc(O)cc2)cc1Br	6	5	-2	-13	12	79*
O=C(Nc1ccncc1)c1cccc(S(=O)(=O)N2CCc3ccccc32)c1	21	-2	10	18	91*	18
COc1ccccc1S(=O)(=O)N[C@@H]1CC[C@@H](CCn2cc(C3CC3)nn2)O[C@@H]1CO	3	/	/	/	/	/
CCN1Cc2c(/C=C/c3ccccc3)nc3ccc(OC)cc3c2N(c2cccc(Cl)c2)C1	17	-17	-7	50	57	101*
CN(CC(=O)Nc1cccc(F)c1)C(=O)c1cccc(S(=O)(=O)N2CC3(C)CC2CC(C)(C)C3)c1 (stereo not drawn)	12	34	-33	-10	25	17
CCOC(=O)c1c(O)c2cc(Cl)ccc2n(CC)c1=O	16	-6	15	/	-17	18
CC(C)NC(=O)C1(C)CSCC(=O)N1CCCN1CCOCC1 (stereo not drawn)	0	/	/	/	/	/

Screening results: PubChem BioAssay, several laboratories
